Results reported in PubChem BioAssay AID504834 (National Center for Advancing Translational Sciences (NCATS), 2011).
In all, about 320,000 compounds went through this assay and about 22,000 (6.9%) were called active. Inconclusive results (about 27%) are left out. Calls come from the whole dose curve; as a rule, active = well fitted inhibition curve with a large enough effect; inconclusive = small, poorly fitted or top-dose-only effect, or another doubt; inactive = no such curve, though single readings can be large or run the other way. Shown is part of a subset that was picked to be rich in actives. Where a call stands in place of a potency, no number is given. Where a SMILES comes first, the peptide text is derived from it. [ ]: non-standard residue; d: D form. The star is where a group is joined. PhAc = O=C(Cc1ccccc1)*

Test: Primary qHTS for delayed death inhibitors of the malarial parasite plastid, 96 hour incubation
Settings: P. falciparum luciferase reporter growth; series mostly up to 28.7 µM
How it was run: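 Erythrocytes infected with luciferase-expressing P. falciparum were dispensed at 2% hematocrit and 0.05% parasitemia (final), then incubated with compounds 96 hours at 37 C in 5% CO2. Luminescence after detection reagent addition reported growth.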
Potency is the fitted concentration of half-maximal effect.

Row | Structure (SMILES) | Potency
1 | Cc1noc(C)c1C(=O)NCCc1ccc(S(N)(=O)=O)cc1 | inactive
2 | Cc1ccc2cc(/C=N/NC(=O)[C@@H]3CCCN3)c(Cl)nc2c1 | inactive
3 | Cc1ccc(C(=O)C(C)OC(=O)Cc2n[nH]c(=O)c3ccccc23)cc1C (stereo not given) | inactive
4 | O=C1[C@H]2[C@@H](c3ccc(F)cc3)N3C(=O)N(c4ccc(C(F)(F)F)cc4)C(=O)[C@@]3(Cc3ccccc3)[C@H]2C(=O)N1C1CCCCC1 | 5.22 µM (active)
5 | COC(=O)c1cccc(NS(C)(=O)=O)c1 | inactive
6 | CC1CCC(NC(=O)C2c3ccccc3C(=O)N2Cc2ccc3c(c2)OCO3)CC1 (stereo not given) | inactive
7 | O=C(CN1CCN(S(=O)(=O)/C=C/c2ccccc2)CC1)Nc1ccc(N2CCOCC2)cc1 | inactive
8 | CCN(CC)CCN(C(=O)c1cccc([N+](=O)[O-])c1)c1nc2ccc(OC)cc2s1 | inactive
9 | Cc1cc(C(C)(C)C)cc(S(=O)(=O)Nc2ccc(C(=O)O)cc2)c1C | inactive
10 | O=C(CN1C(=O)NC2(CCCCCC2)C1=O)NCc1cccs1 | inactive
11 | NS(=O)(=O)c1ccc(CNC(=O)c2cccc(S(=O)(=O)N3CCc4ccccc43)c2)cc1 | inactive
12 | Cc1ccc(C)c(NC(=O)C(c2ccccc2)N2CCN(CC(=O)NC3CC3)CC2)c1 (stereo not given) | 14.7 µM (active)
13 | NS(=O)(=O)c1ccc(CNC(=O)c2cnccn2)cc1 | inactive
14 | O=C(c1ccc(S(=O)(=O)N2CCOCC2)cc1)N1CCN(c2ccccc2)CC1 | inactive
15 | COc1ccc(-c2cc(-c3ccc(N)cc3)nc(N)c2C#N)cc1OC | inactive
16 | O=C(NNC(=O)C1CCC1)c1ccccc1 | inactive
17 | CC1=C(C(=O)Nc2ccccc2)SCCO1 | inactive
18 | CC(C)(C)c1ccc(OC2=CS(=O)(=O)c3ccccc32)cc1 | 9.28 µM (active)
19 | COc1ccc(CCN=C2SCC(=O)N2C)cc1OC | inactive
20 | COc1ccc(S(=O)(=O)N2CCOC23CCN(S(=O)(=O)c2ccc([N+](=O)[O-])cc2)CC3)cc1 | 11.7 µM (active)
21 | CC(C)OC(=O)c1sc2nc3c(cc2c1N)C(=O)CCC3 | 5.22 µM (active)
22 | CC(C)C[C@@H](NC(=O)[C@H]1CCCN1C(=O)Cc1ccccc1)C(N)=O (PhAc-[dP]-[dL]-NH2) | inactive

Row | Structure (SMILES) | Potency
23 | CC(=O)Nc1sc2c(c1C(c1cccc(F)c1)N1CCN(CCO)CC1)CCCC2 (stereo not given) | 7.38 µM (active)
24 | Nc1cccc(-c2cc(-c3ccccc3)nc(-c3cccc(N)c3)n2)c1 | 10.4 µM (active)
25 | COc1ccc(Cl)cc1S(=O)(=O)N1CCC(O)(c2ccc(Cl)cc2)CC1 | inactive
26 | CN(C)C(=O)Cn1c(=O)n(S(=O)(=O)c2ccccc2)c2ccccc21 | inactive
27 | O=C(CN1C(=O)NC2(CCCCC2)C1=O)NCCc1c[nH]c2ccccc12 | inactive
28 | O=C(CN(C(=O)c1nsc(Cl)c1Cl)c1cccc(F)c1)NC1CCCC1 | inactive
29 | CC(C)[C@H](NC(=O)N1c2ccccc2NC(=O)[C@@H]1C(C)C)C(=O)N[C@H](C(=O)O)c1ccccc1 | 8.28 µM (active)
30 | O=C(COc1ccccc1)Nc1ccc(N2CCN(C(=O)c3cccs3)CC2)cc1 | inactive
31 | Cc1cccc(-n2c(N)c(C(=O)N3CCN(C)CC3)sc2=S)c1 | inactive
32 | Cc1c(CN2CCC(n3nccc3NC(=O)CCc3ccccc3)CC2)cnn1C | inactive
33 | Cc1ccc(C(=O)COC(=O)CCN2C(=O)C3C4CCC(C4)C3C2=O)cc1C (stereo not given) | inactive
34 | Nc1nc(NCC(=O)O)nc(N2CCCCCC2)c1[N+](=O)[O-] | inactive
35 | O=C(O)c1ccccc1C(=O)Nc1nc(-c2ccccc2)cs1 | inactive
36 | CN(Cc1ccccc1)C(=O)CCc1ccccc1 | inactive
37 | O=C(NNS(=O)(=O)Cc1ccccc1)c1ccc([N+](=O)[O-])cc1 | inactive
38 | COc1ccccc1OCCNC(=O)C(CCSC)NC(=O)COc1ccccc1 (stereo not given) | inactive
39 | COc1cccc(C(=O)N2CCC(n3nccc3NC(=O)C3CCOC3)CC2)c1 (stereo not given) | inactive
40 | O=C(NCCc1c[nH]c2ccccc12)c1cccc(Br)c1 | inactive
41 | CCCn1nnnc1NCc1ccc(OC)cc1 | inactive
42 | CC(=O)c1c(C)[nH]c(C(=O)COC(=O)CCOc2ccc(C)cc2)c1C | inactive
43 | O=C(COC(=O)Cn1[nH]c(=O)c2ccccc2c1=O)Nc1c(Cl)cccc1C(F)(F)F | inactive
44 | COc1ccc(OC)c(C(C)NC(=S)Nc2ccc(S(=O)(=O)Nc3ncccn3)cc2)c1 (stereo not given) | inactive

Row | Structure (SMILES) | Potency
45 | COc1ccc(-c2ccc3nnc(SCC(=O)Nc4ccc(NC(C)=O)cc4)n3n2)cc1 | inactive
46 | COc1cccc(C(=O)NC(=O)Nc2nc(C)cc(C(F)(F)F)n2)c1 | inactive
47 | CCN1CCN(C(=O)C2CCN(S(=O)(=O)c3cc(Cl)ccc3Cl)CC2)CC1 | inactive
48 | COc1ccc(-n2c(O)c(C=NCC(c3ccco3)N3CCCC3)c3ccccc3c2=O)cc1OC (stereo not given) | 10.4 µM (active)
49 | COc1cc(C(=O)OC2CCOC2=O)c([N+](=O)[O-])cc1OC (stereo not given) | inactive
50 | COc1ccccc1OC(C)C(=O)Nc1ccc(S(=O)(=O)Nc2nccs2)cc1 (stereo not given) | inactive
51 | O=C(CSc1ccc(C(F)(F)F)cc1[N+](=O)[O-])NCCOc1ccccc1 | 13.1 µM (active)
52 | O=C(c1ccco1)N1CCN(C(=O)c2ccc(COc3ccc(F)cc3)o2)CC1 | inactive
53 | Cc1ccc(Cc2nnc(SCC(=O)Nc3ccccc3C)[nH]c2=O)cc1 | inactive
54 | O=C(O)C1CCCN1S(=O)(=O)c1ccc(Br)cc1 (stereo not given) | inactive
55 | Cc1ccc(C)c(S(=O)(=O)N2CCN(C(=O)Nc3ccccc3)CC2)c1 | inactive
56 | CCOC(=O)c1c(N)sc2c1CCCC2=O | inactive
57 | C=CCN(C(=O)Nc1ccc2c(c1)nc(C)n2C)c1ccccc1 | inactive
58 | CC(C)(C)C(=O)Nc1ccc(-c2cn3cccnc3n2)cc1 | inactive
59 | Cc1ccc(C)c(NC(=O)C(OC(=O)c2ccc(C)s2)c2ccccc2)c1 (stereo not given) | 2.94 µM (active)
60 | C[N+](C)(C)CCNC(=O)c1cc[n+](Cc2ccccc2)c(/C=N/O)c1 | inactive
61 | COc1ccc(C)cc1-n1nnnc1SCC(=O)c1cc(C)n(Cc2ccco2)c1C | 10.4 µM (active)
62 | CCCCn1c(N)c(N(CCOC)C(=O)COc2c(C)cccc2C)c(=O)[nH]c1=O | inactive
63 | COc1ccc(C(=O)NCC(=O)N/N=C/c2ccc([N+](=O)[O-])o2)cc1OC | 1.85 µM (active)
64 | COc1ccc(C(=O)NCC(=O)N/N=C/c2ccc([N+](=O)[O-])s2)cc1OC | inactive
65 | CCOc1ccc(/C=C(/NC(=O)c2ccccc2)C(=O)NCCC(=O)O)cc1 | inactive
